Of roughly 21,000 targets only a part is listed; those with the largest changes were picked by preference.
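Note: competitive chemoproteomic profiling in live THP-1 cells with an iodoacetamide desthiobiotin (IA-DTB) probe, comparing probe-labelled peptide intensities in compound-treated cells against DMSO-treated controls.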

UniProt Q9NUI1, sequence (Q9NUI1 whole entry, looked up): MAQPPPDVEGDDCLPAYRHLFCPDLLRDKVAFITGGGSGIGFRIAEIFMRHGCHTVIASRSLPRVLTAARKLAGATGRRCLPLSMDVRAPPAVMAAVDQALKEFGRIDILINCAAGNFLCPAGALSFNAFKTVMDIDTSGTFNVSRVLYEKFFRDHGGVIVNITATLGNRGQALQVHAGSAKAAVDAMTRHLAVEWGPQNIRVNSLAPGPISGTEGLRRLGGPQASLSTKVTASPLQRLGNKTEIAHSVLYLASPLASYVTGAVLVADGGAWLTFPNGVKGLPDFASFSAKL
UniProt Q8IY37, sequence (Q8IY37 whole entry, looked up): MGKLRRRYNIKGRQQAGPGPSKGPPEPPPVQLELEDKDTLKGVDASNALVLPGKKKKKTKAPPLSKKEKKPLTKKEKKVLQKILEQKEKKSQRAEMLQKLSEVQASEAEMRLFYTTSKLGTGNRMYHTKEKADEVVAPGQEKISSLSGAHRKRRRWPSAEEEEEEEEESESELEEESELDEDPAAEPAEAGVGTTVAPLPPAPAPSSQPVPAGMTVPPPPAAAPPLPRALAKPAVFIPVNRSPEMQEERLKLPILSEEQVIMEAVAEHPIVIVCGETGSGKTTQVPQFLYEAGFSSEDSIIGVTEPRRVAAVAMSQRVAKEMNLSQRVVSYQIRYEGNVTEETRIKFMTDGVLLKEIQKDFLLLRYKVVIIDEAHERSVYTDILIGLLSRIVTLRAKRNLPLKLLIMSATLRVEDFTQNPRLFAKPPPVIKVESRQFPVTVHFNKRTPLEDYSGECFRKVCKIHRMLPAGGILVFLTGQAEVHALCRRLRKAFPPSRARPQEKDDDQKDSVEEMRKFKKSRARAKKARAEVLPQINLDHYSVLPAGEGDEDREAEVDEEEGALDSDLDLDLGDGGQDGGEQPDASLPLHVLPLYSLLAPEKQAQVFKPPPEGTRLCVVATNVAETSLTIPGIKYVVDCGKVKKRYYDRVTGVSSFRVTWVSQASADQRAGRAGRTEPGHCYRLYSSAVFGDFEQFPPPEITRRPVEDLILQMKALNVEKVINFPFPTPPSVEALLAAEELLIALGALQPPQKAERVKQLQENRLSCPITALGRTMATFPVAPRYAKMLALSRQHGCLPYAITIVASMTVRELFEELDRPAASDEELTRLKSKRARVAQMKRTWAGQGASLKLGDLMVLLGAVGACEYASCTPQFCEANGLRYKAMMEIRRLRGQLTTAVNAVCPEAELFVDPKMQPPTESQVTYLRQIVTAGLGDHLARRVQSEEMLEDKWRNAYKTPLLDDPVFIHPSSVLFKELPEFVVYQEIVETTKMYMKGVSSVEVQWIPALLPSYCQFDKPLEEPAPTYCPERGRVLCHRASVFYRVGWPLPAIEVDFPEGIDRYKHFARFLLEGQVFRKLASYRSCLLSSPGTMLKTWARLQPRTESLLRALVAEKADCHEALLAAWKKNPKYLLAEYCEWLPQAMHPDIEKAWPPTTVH
UniProt Q86TI2, sequence (Q86TI2 whole entry, looked up): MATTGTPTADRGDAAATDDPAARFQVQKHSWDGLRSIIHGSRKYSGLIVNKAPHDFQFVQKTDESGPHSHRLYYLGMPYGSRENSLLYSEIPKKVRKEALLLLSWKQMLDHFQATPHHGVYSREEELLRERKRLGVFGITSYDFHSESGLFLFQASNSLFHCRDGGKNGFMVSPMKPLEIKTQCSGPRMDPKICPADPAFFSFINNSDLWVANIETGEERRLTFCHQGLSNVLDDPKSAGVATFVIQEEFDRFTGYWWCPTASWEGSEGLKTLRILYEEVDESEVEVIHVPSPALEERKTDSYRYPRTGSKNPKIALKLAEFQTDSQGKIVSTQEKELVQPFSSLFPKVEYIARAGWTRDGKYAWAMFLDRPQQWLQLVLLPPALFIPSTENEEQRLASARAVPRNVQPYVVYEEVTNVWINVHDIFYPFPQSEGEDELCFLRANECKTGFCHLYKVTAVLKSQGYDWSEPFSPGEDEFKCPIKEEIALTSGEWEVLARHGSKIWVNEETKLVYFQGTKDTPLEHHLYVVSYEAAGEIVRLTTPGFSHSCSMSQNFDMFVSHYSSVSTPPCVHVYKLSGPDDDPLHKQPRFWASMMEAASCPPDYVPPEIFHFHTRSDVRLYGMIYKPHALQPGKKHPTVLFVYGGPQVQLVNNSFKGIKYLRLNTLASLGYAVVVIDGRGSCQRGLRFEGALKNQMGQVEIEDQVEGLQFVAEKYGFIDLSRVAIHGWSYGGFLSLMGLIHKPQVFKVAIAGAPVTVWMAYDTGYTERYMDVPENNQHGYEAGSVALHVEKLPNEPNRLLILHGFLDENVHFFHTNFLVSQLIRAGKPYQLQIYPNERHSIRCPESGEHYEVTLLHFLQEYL
UniProt Q86YQ8, sequence (Q86YQ8 whole entry, looked up): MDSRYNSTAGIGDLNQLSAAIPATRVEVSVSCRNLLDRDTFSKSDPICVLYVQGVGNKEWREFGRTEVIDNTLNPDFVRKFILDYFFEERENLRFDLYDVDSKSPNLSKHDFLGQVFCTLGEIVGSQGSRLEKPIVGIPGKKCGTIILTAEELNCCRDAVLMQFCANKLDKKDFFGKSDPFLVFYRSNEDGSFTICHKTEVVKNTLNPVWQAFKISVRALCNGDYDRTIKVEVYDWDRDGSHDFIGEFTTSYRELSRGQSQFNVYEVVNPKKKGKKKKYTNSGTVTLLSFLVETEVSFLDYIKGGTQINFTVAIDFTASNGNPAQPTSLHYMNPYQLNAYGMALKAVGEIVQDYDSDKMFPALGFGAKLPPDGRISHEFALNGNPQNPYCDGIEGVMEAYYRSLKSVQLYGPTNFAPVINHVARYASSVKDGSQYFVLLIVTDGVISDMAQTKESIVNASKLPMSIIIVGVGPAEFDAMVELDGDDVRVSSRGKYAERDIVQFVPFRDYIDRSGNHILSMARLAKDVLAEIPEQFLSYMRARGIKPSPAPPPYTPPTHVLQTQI
UniProt Q7L014, sequence (Q7L014 whole entry, looked up): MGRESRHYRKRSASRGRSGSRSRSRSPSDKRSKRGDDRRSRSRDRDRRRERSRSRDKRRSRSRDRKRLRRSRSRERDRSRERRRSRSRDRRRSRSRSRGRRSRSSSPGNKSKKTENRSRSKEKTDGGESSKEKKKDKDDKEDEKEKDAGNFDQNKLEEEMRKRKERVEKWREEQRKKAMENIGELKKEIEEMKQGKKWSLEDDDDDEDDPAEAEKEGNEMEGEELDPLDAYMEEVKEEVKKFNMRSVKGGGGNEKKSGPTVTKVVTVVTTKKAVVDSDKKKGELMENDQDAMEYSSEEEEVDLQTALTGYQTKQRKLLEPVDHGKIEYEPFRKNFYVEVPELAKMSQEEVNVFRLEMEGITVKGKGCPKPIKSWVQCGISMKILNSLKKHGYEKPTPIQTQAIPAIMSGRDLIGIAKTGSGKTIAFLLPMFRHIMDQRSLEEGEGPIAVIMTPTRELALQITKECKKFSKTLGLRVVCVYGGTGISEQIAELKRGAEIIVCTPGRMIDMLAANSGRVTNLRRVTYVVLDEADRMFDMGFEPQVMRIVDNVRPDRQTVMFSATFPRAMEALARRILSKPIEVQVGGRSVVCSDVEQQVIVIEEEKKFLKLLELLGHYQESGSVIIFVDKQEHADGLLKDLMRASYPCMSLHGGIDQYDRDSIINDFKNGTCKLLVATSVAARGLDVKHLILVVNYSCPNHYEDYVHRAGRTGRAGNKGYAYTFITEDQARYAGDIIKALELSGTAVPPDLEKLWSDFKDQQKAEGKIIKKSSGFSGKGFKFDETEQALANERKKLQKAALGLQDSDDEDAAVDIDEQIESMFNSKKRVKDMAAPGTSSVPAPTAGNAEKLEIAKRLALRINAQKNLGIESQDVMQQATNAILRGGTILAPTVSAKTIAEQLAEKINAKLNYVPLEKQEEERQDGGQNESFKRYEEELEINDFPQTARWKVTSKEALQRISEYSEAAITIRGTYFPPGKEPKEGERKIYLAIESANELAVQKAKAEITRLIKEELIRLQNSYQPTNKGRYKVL
UniProt Q8WYA6, sequence (Q8WYA6 whole entry, looked up): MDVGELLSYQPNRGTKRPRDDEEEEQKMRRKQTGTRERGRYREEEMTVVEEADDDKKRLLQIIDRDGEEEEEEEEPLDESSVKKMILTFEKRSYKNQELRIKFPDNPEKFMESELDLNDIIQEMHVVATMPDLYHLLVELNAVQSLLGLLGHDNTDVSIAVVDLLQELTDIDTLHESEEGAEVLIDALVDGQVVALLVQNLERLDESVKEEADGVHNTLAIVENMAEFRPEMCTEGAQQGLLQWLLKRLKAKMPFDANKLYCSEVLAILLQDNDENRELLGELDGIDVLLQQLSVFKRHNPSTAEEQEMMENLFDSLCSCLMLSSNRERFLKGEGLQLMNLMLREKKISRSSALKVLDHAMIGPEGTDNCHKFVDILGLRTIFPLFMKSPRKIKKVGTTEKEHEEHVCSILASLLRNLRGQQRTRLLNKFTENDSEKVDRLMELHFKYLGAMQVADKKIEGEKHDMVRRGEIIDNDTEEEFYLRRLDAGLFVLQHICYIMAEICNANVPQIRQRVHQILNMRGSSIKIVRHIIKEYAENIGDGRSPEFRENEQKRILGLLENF
UniProt Q9ULV4, sequence (Q9ULV4 whole entry, looked up): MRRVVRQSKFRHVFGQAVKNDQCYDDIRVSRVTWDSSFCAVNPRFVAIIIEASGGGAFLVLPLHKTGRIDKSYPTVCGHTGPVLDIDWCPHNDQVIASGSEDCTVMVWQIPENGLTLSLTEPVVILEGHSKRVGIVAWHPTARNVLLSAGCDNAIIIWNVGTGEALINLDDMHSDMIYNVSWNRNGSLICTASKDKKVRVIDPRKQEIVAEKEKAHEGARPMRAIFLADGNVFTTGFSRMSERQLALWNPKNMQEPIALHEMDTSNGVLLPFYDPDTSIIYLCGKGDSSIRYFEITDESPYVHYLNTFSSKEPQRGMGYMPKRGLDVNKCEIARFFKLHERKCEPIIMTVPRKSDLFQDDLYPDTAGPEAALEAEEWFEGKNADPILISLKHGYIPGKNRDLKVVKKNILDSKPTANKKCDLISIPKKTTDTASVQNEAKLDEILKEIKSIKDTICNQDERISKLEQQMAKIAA

Compound in the assay: CC1Cc2ccccc2N1C(=O)C1CCCN(C1)C(=O)CCl (mixture of isomers) [TRIM25 ligand 11 (diastereomer mixture)]
Kind of assay: probe-labelled cysteine peptide fold change vs DMSO (competition) (log2 fold change); higher = less target engagement (more negative = stronger competition). The following applies: 10 µM; THP-1; incubation time: 4 h.
Turning to “CPSF3_Q9UKF6_223_FCNTVHDIVNR (UniProt Q9UKF6)”, the “probe-labelled cysteine peptide fold change” value is -0.0667.

Regarding “DOK3_Q7L591_133_LADCVSVLPADGESCPR (UniProt Q7L591)”, the “probe-labelled cysteine peptide fold change” value amounted to 0.0537.

Turning to “DDX56_Q9NY93_185_SLLCHLPR (UniProt Q9NY93)”, the “probe-labelled cysteine peptide fold change” value came to 0.556.

“DDX24_Q9GZR7_599_SLVFANSISCIK (UniProt Q9GZR7)”: the “probe-labelled cysteine peptide fold change” value stood at 0.479.

As for “DDX3X_O00571_128_WCDKSDEDDWSK (UniProt O00571)”, the “probe-labelled cysteine peptide fold change” value was -0.422.

As for “DTWD2_Q8NBA8_143_FSEERDPELSTVCR (UniProt Q8NBA8)”, the “probe-labelled cysteine peptide fold change” value is 0.148.

For the target “DHX37_Q8IY37_766_LSCPITALGR (UniProt Q8IY37)”, the “probe-labelled cysteine peptide fold change” value was -0.0635.

As to “DSTN_P60981_39_AVIFCLSADK (UniProt P60981)”, the “probe-labelled cysteine peptide fold change” value was -0.0558.

For the target “DIP2A_Q14689_543_ALTQACGYSEAETLTNVLDFKR (UniProt Q14689)”, the “probe-labelled cysteine peptide fold change” value was determined as 0.205.

With “DDX60L_Q5H9U9_502_CHVDEQSR (UniProt Q5H9U9)”, the “probe-labelled cysteine peptide fold change” value was -0.013.

For “DCTPP1_Q9H773_110_CRVDLPLAVLSK (UniProt Q9H773)”, the “probe-labelled cysteine peptide fold change” value was -0.361.

Regarding “CORO1C_Q9ULV4_39_VTWDSSFCAVNPR (UniProt Q9ULV4)”, the “probe-labelled cysteine peptide fold change” value was 0.0602.

As for “DYNC1H1_Q14204_3573_WQASSLPADDLCTENAIMLK (UniProt Q14204)”, the “probe-labelled cysteine peptide fold change” value was -0.0171.

With “CRYL1_Q9Y2S2_141_QCIVAHPVNPPYYIPLVELVPHPETAPTTVDR (UniProt Q9Y2S2)”, the “probe-labelled cysteine peptide fold change” value turned out to be 0.0328.

As for “DHRS7_Q9Y394_233_TELATYPGIIVSNICPGPVQSNIVENSLAGEVTK (UniProt Q9Y394)”, the “probe-labelled cysteine peptide fold change” value was -0.0824.

Regarding “DPP9_Q86TI2_184_TQCSGPR (UniProt Q86TI2)”, the “probe-labelled cysteine peptide fold change” value is -0.111.

Regarding “DNAJC10_Q8IXB1_161_EFDAAVNSGELWFVNFYSPGCSHCHDLAPTWR (UniProt Q8IXB1)”, the “probe-labelled cysteine peptide fold change” value was 0.476.

For the target “CSNK1A1_P48729_249_MSTPVEVLCK (UniProt P48729)”, the “probe-labelled cysteine peptide fold change” value was -0.305.

In the case of “CRIP2_P52943_150_DWHRPCLR (UniProt P52943)”, the “probe-labelled cysteine peptide fold change” value worked out at 0.642.

“DOK3_Q7L591_493_KGPAPCDRP (UniProt Q7L591)”: the “probe-labelled cysteine peptide fold change” value is -0.0118.

Take “DCTN1_Q14203_677_YEHALSQCSVDVYKK (UniProt Q14203)”: the “probe-labelled cysteine peptide fold change” value is -0.0153.

With “DECR2_Q9NUI1_22_HLFCPDLLR (UniProt Q9NUI1)”, the “probe-labelled cysteine peptide fold change” value stood at 0.0413.

As to “DIP2B_Q9P265_1282_TCVVVAEERPR<|>DIP2C_Q9Y2E4_1263_TCVVVAEERPR (UniProt Q9Y2E4+Q9P265)”, the “probe-labelled cysteine peptide fold change” value was determined as 0.0276.

Turning to “DOP1B_Q9Y3R5_70_LAQCLHPALPSGVHLK (UniProt Q9Y3R5)”, the “probe-labelled cysteine peptide fold change” value came to 0.262.

With “DLGAP5_Q15398_129_YRPDMPCFLLSNQNAVK (UniProt Q15398)”, the “probe-labelled cysteine peptide fold change” value was -0.299.

Take “DDX6_P26196_324_VHCLNTLFSR (UniProt P26196)”: the “probe-labelled cysteine peptide fold change” value came to 0.158.

Take “DCP2_Q8IU60_391_KLQDNFETDAVYDLPSSSEDQLLEHAEGQPVACNGHCK (UniProt Q8IU60)”: the “probe-labelled cysteine peptide fold change” value was -0.209.

As to “DDX46_Q7L014_501_RGAEIIVCTPGR (UniProt Q7L014)”, the “probe-labelled cysteine peptide fold change” value is 0.161.

Take “DSN1_Q9H410_191_CFEDSNGK (UniProt Q9H410)”: the “probe-labelled cysteine peptide fold change” value was 0.115.

In the case of “CPNE8_Q86YQ8_118_HDFLGQVFCTLGEIVGSQGSR (UniProt Q86YQ8)”, the “probe-labelled cysteine peptide fold change” value came to 0.132.

For “DDX59_Q5T1V6_208_QQLGILVQGQEVTRPIIDFEHCSLPEVLNHNLKK (UniProt Q5T1V6)”, the “probe-labelled cysteine peptide fold change” value is -0.239.

“DUS3L_Q96G46_358_RHQCEDIFGVQLEGAFPDTMTK (UniProt Q96G46)”: the “probe-labelled cysteine peptide fold change” value came to 0.0341.

For “DARS_P14868_130_IGSCTQQDVELHVQK (UniProt P14868)”, the “probe-labelled cysteine peptide fold change” value came out at 0.0673.

In the case of “CTNNBL1_Q8WYA6_370_VLDHAMIGPEGTDNCHK (UniProt Q8WYA6)”, the “probe-labelled cysteine peptide fold change” value was -0.0184.

Regarding “CTSH_P09668_272_TGIYSSTSCHK (UniProt P09668)”, the “probe-labelled cysteine peptide fold change” value stood at 0.223.

Regarding “DBNL_Q9UJU6_97_KGACASHVSTMASFLK (UniProt Q9UJU6)”, the “probe-labelled cysteine peptide fold change” value was -0.0713.

“DUS3L_Q96G46_396_TVEVDFVDINVGCPIDLVYKK (UniProt Q96G46)”: the “probe-labelled cysteine peptide fold change” value is -0.169.

“CSMD2_Q7Z408-3_2_CDAHLR (UniProt Q7Z408)”: the “probe-labelled cysteine peptide fold change” value is -0.56.

For “DNAJA1_P31689_271_RGEDLFMCMDIQLVEALCGFQK (UniProt P31689)”, the “probe-labelled cysteine peptide fold change” value was -0.021.

The values above are taken from the supplement of paper PMC12067093, “Discovery and optimisation of a covalent ligand for TRIM25 and its application to targeted protein ubiquitination” (Chemical Science, 2025).
